Compounds with a hit are over-represented: about 3.2% of the library has one in this group of screens.
AmpC inh detg: inhibitors of E. coli AmpC beta-lactamase with detergent | AmpC hydrolysis of nitrocefin, absorbance 480 nm, 0.01% Triton | Potency, µM (series often up to 114 µM), usual class: inhibitors | 370,000 tested, 0.041% active; note: nearly all actives have a fitted effect of over 25% in size
Target sequence (P00811 whole entry, looked up): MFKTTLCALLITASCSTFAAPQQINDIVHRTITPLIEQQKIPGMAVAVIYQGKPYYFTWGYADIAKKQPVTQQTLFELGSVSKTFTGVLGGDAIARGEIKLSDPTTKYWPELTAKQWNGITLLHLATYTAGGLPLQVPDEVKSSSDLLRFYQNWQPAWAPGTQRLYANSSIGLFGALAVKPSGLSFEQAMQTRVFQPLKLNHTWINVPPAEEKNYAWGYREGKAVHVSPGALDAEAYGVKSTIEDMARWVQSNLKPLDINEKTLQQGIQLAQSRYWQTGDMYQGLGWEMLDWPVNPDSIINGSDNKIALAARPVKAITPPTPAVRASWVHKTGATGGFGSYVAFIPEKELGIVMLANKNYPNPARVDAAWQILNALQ
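20 mM phosphate pH 7.0 + 0.01% (detergent screen) or 0.0001% Triton X-100; 5.3 nM AmpC reagent; cpd preinc 15 min RT; nitrocefin (800 uM stock) to start; A480 q20 s × 4 min; Activity was normalised to no-enzyme and no-compound control wells.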
Sm TGR block: S. mansoni TGR enzyme inhibition; Q962Y6; purified TGR, DTNB reduction, TNB absorbance 405 nm; Potency, µM (top dose mostly 114 µM), actives largely listed as inhibitors; 360,000 tested, 3% active; AID 485364; note: nearly all actives have a fitted effect of over 60% in size
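First, TGR (20 nM dispensed) and NADPH were mixed with compound. Second, a 15 min room-temperature incubation followed. Third, further NADPH and then DTNB were added to start the reaction. Finally, TNB absorbance was monitored kinetically.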
RE007 growth inh: less growth of the S. pombe RE007 Vpr strain | 360,000 tested, 0.21% active | S. pombe RE007 Vpr strain, BacTiter-Glo ATP luminescence, 24 h | AID 651644 | Potency, µM (doses to about 92.2 µM), most hits filed as inhibitors; active = well fitted falling curve with a large enough effect; inconclusive = small, poorly fitted or top-dose-only effect; inactive = no such curve, though single readings can be large or run the other way; note: nearly all actives have a fitted effect of over 50% in size
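Fission yeast strain RE007, carrying one chromosomally integrated HIV-1 vpr copy, was seeded at OD 0.01 in PMG+AL medium with 23 nL pinned compound. After 24 h at 30 °C and 99% humidity, viability was read by BacTiter-Glo luminescence.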
AMA1-RON2 inh: AMA1-RON2 (P. falciparum) interaction inhibition; Potency, µM (titrated, usually from 58.2 µM), usual class: inhibitors; AlphaScreen AMA1-biotinylated RON2 peptide binding; 360,000 tested, 0.2% active; note: nearly all actives have a fitted effect of over 45% in size
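AMA1 (3D7) with his tag at 25 nM final met compounds first, then biotinylated RON2 peptide at 25 nM; detection used donor plus acceptor beads, 10 µg/mL apiece, read by AlphaScreen after 30 min at room temperature.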
AmpC inh no detg: blocks E. coli AmpC beta-lactamase in detergent-free assay | P00811 | AmpC nitrocefin hydrolysis, absorbance 480 nm, 0.0001% Triton | Potency, µM (titrated, usually from 57.1 µM), usual class: inhibitors | 330,000 tested, 0.52% active; note: nearly all actives have a fitted effect of over 20% in size
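AmpC (5.3 nM in the dispensed reagent) in 20 mM phosphate pH 7.0 with 0.01% (detergent screen) or 0.0001% Triton X-100 was preincubated with compounds for 15 min at room temperature. Nitrocefin was then added from an 800 uM solution, and hydrolysis was followed at 480 nm.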
A number is an active result; i = inactive; ? = inconclusive; nt = no result shown; [ ] = dose if it differs, or a comment. Unless noted, calls come from the whole dose curve; as a rule, active = well fitted curve in the direction sought with a large enough effect; inconclusive = small, poorly fitted or top-dose-only effect, or another doubt; inactive = no such curve, though single readings can be large; an effect the other way counts as inactive or inconclusive.

SMILES	AmpC inh detg	Sm TGR block	RE007 growth inh	AMA1-RON2 inh	AmpC inh no detg
O=C(c1ccco1)N1CCN(C(=O)c2ccc(CS(=O)c3ccc(Cl)cc3)o2)CC1 (stereo unspecified)	i	40µM	i	i	i
C(=C\c1ccccc1)/CSc1nnc(-c2cnccn2)n1Cc1ccco1	i	20µM	i	i	i
CC1(OC(=O)CCc2ccccc2)C(=O)C=C2C=C(c3ccc(C#N)cc3)N(Cc3ccco3)C=C2C1=O (stereo unspecified)	i	35µM	i	i	i
O=c1cc(O)n(-c2ccccc2)c(=S)[nH]1	?	2µM	i	i	i
COc1ccc(-c2nc(S(=O)(=O)c3ccc(Cl)cc3)c(N3CCCCCC3)o2)cc1	i	22.4µM	nt	nt	nt
COc1c(O)cc2c(c1O)C1OC(CO)C(O)C(O)C1OC2=O (stereo unspecified)	i	i	i[18.4 µM]	i	i
O=C1C2C3C=CC(O3)C2C(=O)N1CC(O)c1ccccc1 (stereo unspecified)	?	11µM	i	i	i
Cc1ccc(NC(=S)Nc2nc(CC(=O)Nc3ccccc3)cs2)cc1	i	i	i	i	14µM
CCN(CC)CCCN1C(=O)C(O)=C(C(=O)c2cc3ccccc3o2)C1c1ccccn1 (stereo unspecified)	i	i[11.4 µM]	i	i	i
CNc1ccc(Br)cc(C(=O)/C=C/c2ccc3c(c2)OCO3)c1=O	i	2.8µM	i	?	i
Cc1ccc(Cl)cc1Nc1nc(-c2sc(NC(=O)c3ccccc3)nc2C)cs1	i	i	nt	nt	i
Cc1[nH]c(=O)[nH]c(=O)c1C1N2CC3(C(C)C)CN1CC(C(C)C)(C2)C3=O (stereo unspecified)	i	i	nt	nt	nt
COc1ccc(NC(=O)CCc2nc3cccnc3n2-c2ccccc2)cc1Cl	i	i	nt	nt	nt
Cc1ccc(S(=O)(=O)Cn2nnnc2C(C(C)C)N2CCc3ccccc3C2)cc1 (stereo unspecified)	i	28µM	i	i	i
O=C(C1=C(O)C(=O)N(c2ncccn2)C1c1cccc(Cl)c1)c1ccco1 (stereo unspecified)	i	45µM	i	i	nt
O=C1c2ccccc2C(=O)c2c(NCc3cccnc3)cccc21	i	i	i	?	i
CN1C(=O)c2cccc3c(S(=O)(=O)Nc4cccc(C(=O)O)c4)ccc1c23	i	i	nt	nt	nt
CCOC(=O)c1ccccc1NC(=O)NCc1cccn1Cc1ccc(F)cc1	i	i	nt	nt	nt
O=S(=O)(NCC(c1cccs1)S(=O)(=O)c1ccccc1)c1ccc(F)cc1 (stereo unspecified)	i	0.501µM	nt	nt	nt
Cn1c(-c2ccc([N+](=O)[O-])cc2)nc2ccccc21	i	nt	i	i	i
Cc1ccc2nc(/C(C#N)=C\c3ccc(Oc4ccc([N+](=O)[O-])cn4)cc3)[nH]c2c1	i	i	i	i	28µM
Oc1c(Br)cc(Br)cc1CNc1cccc2cccnc12	i	1.8µM	?	i	i
CCCCn1c(C)cc2c(c1=O)C1O[C@](c3ccsc3)(Cc3ccccc31)O2	?	i[22.9 µM]	nt	nt	?
Oc1ccc(-c2cn3ccccc3n2)cc1O	i	?	nt	22µM	i
CC1CN(C(=O)c2cc3c(=O)n4ccccc4nc3n2C)CC(C)O1 (stereo unspecified)	i	i	i	11µM	i
SMILES	AmpC inh detg	Sm TGR block	RE007 growth inh	AMA1-RON2 inh	AmpC inh no detg
CC12CC3(C)CC(C)(C1)CC(NC(=O)N1CCCC1)(C2)C3	i	i	3.5µM	i	i
CCOc1ccc(/C=C2\SC(=S)NC2=O)cc1OC	i	i	i	i	i
CCOC(=O)c1ccc(N2C(=O)CC(Sc3nnc(C)s3)C2=O)cc1 (stereo unspecified)	i	4.5µM	20µM	i	i
CCN(CC)C(NC(=O)Cc1ccccc1)C(Cl)(Cl)Cl (stereo unspecified)	i	18µM	i	i	i
Cc1nc(SCc2ccc(O)c([N+](=O)[O-])c2)n[nH]1	i	i	i	i	i
COC(=O)c1ccc(Nc2ncnc3c2cnn3C)cc1	i	i	nt	nt	nt
Clc1ccc(C(Cl)(Cl)Cl)c(Cl)c1	i	2.8µM	i	i	i
CC(=O)c1sc(NC(=O)C2(F)C(F)(F)C(F)(F)C(F)(F)C(F)(F)C2(F)F)nc1C	i	50µM	i	i	i
Clc1cccc(N2CCN(c3nc4ccccc4c4nc(-c5ccccc5)nn34)CC2)c1	i	i	nt	nt	nt
Cc1c(Br)cc(C(=O)NCc2ccco2)c(C)c1C	?	35µM	i	i	i
CC(=O)C1(C)OC(N)=C(C#N)C(c2ccccc2)C1(C#N)C#N (stereo unspecified)	i	11µM	i	i	i
Cc1ccc(S(=O)(=O)Nc2cc(Cl)c(O)cc2C)cc1	i	50µM	i	i	i
C#CCOCCOCCOCCNc1nc(N2CCN(C(=O)[C@H]([C@@H](C)CC)n3cc([C@@H](N)Cc4ccc(O)cc4)nn3)CC2)nc(N2CCN(C(=O)[C@H](CCCCN)n3cc([C@@H](N)CO)nn3)CC2)n1	i	20µM	nt	nt	i
COc1ccc(-c2cc(C(=O)Nc3cc(OC)cc(C(=O)Nc4cccc(C(F)(F)F)c4)c3)[nH]n2)cc1	i	i	i	i	28.2µM
OC(COCc1cccs1)CN1CCCCCC1 (stereo unspecified)	?	i	i	i	i
Cc1ccc(C2C(C#N)=C(N)Oc3c2oc(CO)cc3=O)o1 (stereo unspecified)	?	39.8µM	i	i	i
CCOP(=O)(Cc1cc(C(C)=O)c(C)o1)OCC	i	40µM	i	i	i
Cc1ccccc1OCc1nnc(SCC(=O)NCc2ccco2)n1C	i	i	i	i	i
Cc1cccc(NC(=O)Cn2c(=O)n(Cc3ccc4c(c3)OCO4)c(=O)c3oc4ccccc4c32)c1C	i	i	nt	nt	nt
COc1ccc(CN2C(=O)NC(=O)/C(=C/c3ccoc3)C2=O)cc1	i	?	i	i	10µM
COc1ccccc1-c1n[nH]c(=S)n1Cc1ccco1	i	40µM	nt	nt	i
O=c1c(CN2CCN(Cc3ccccc3)CC2)coc2ccc(Cl)cc12	?	7.08µM	?	i	i
O=C(Nc1nc(-c2ccco2)c(-c2ccco2)s1)c1ccc(F)cc1F	i	10µM	i	i	i
CCc1cccc(NC(=O)Cn2c(=O)ccc3cc(S(=O)(=O)N4CCC(C)CC4)ccc32)c1	i	i	nt	nt	nt
Cc1occc1C(=O)NCc1ccco1	?	i	i	i[2.32 µM]	i
SMILES	AmpC inh detg	Sm TGR block	RE007 growth inh	AMA1-RON2 inh	AmpC inh no detg
Cc1cccc(NC(=O)C2CC(=O)n3ncnc3N2)c1 (stereo unspecified)	i	i	i	i	i
Cc1cc(SCC(=O)NCc2ccc(Cl)cc2)nc(=O)[nH]1	i	i	nt	nt	nt
COc1ccccc1CNC(=O)CN1C(=O)CCc2cc(S(=O)(=O)N3CCCCC3)ccc21	?	i	nt	nt	nt
CCN(CC)CCN1C(=O)C(O)=C(C(=O)c2ccco2)C1c1ccccn1 (stereo unspecified)	i	45µM	i	i	i
COC(=O)c1cn[nH]c1NC(=S)Nc1ccccc1C	i	45µM	i	i	i
Cc1cccc(C(=O)NCc2nnc(SCC(=O)Nc3ccccc3F)n2-c2ccccc2)c1	i	i	nt	nt	nt
Cc1cccc(-c2nc(S(=O)(=O)c3ccccc3)c(N3CCOCC3)o2)c1	i	44.7µM	i	i	i
Cc1cc(-c2csc(NC(=O)c3ccc(=O)[nH]c3)n2)c(C)n1Cc1ccco1	i	44.7µM	i	i	i
CCOc1ccc(CNC(=O)CN2C(=O)C3CCCCN3c3ccc(C(=O)N4CCCC4)cc32)cc1 (stereo unspecified)	i	i	nt	nt	nt

Source: PubChem (National Center for Advancing Translational Sciences (NCATS))
